{
  "source": "PubChem BioAssay (NCI)",
  "note": "This is part of a sample that, as a whole, favours compounds with a hit. Of some 79,000 tested, about 15% had one in any assay. A number with no mark means an inactive call. Rule as the data show it: active = growth inhibition above about 70%; inactive = the rest. Where a SMILES comes first, the peptide text is derived from it. The star is where a group is joined. Cbz = O=C(OCc1ccccc1)*; OBn = c1ccc(CO*)cc1",
  "data": [
    {"experiment": "NCI Yeast Anticancer Drug Screen. Data for the mlh1 rad18 strain (AID 175)", "settings": "S. cerevisiae mlh1 rad18 strain growth inhibition, active compounds read high; at 50.0 µM unless noted", "summary_of_the_method": "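Yeast w/ defined DNA-repair lesions; compound exposure; growth vs vehicle controls → % inhibition.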", "units": {"growth inhibition": "%"}, "values": [
      {"smiles": "c1ccc(C2(c3ccc(C4(c5ccccc5)Oc5ccccc5S4)[nH]3)Oc3ccccc3S2)cc1", "note": "(stereo not given)", "growth inhibition": 20.2},
      {"smiles": "COc1cccc(C#CC(=O)O)c1", "growth inhibition": -11.6},
      {"smiles": "Nc1nc(N)c(N=O)c(Nc2ccccc2)n1", "growth inhibition": 43.4},
      {"smiles": "C=C1C(=O)OC2/C=C(\\C)C(O)CCC(C)(O)CC(OC(=O)/C(C)=C/C)C12", "note": "(stereo not given)", "growth inhibition": -1.9},
      {"smiles": "NC(CSCCB(O)O)C(=O)O", "note": "(stereo not given)", "growth inhibition": -20.4},
      {"smiles": "Cc1ccc2nc(Sc3c([N+](=O)[O-])ncn3C)[nH]c2c1", "growth inhibition": -25.4},
      {"smiles": "CC(=O)c1ccccc1NC=O", "growth inhibition": 4.15},
      {"smiles": "CNc1cc([N+](=O)[O-])ccc1Br", "growth inhibition": -14.9},
      {"smiles": "CC(Cl)S(=O)(=O)c1ccccc1", "note": "(stereo not given)", "growth inhibition": -14.3},
      {"smiles": "CCC(C)C(NC(=O)C1CSC(C)(C)N1C=O)C(=O)OC1CCCCC1", "note": "(stereo not given)", "growth inhibition": 9.55},
      {"smiles": "O=C(NSN1CCOCC1)c1ccccc1", "growth inhibition": 38},
      {"smiles": "Cc1cnc2ccccc2c1/C=C/c1ccc(N(C)C)cc1", "growth inhibition": 14.1},
      {"smiles": "Cn1c(=O)c(C(=O)Nc2nc(C34CC5CC(CC(C5)C3)C4)cs2)c(O)c2ccccc21", "growth inhibition": -30.6},
      {"smiles": "CCOC(=O)N1CCc2cc(OC)c(OC)cc2C1Cc1ccc(OC)c(OC)c1", "note": "(stereo not given)", "growth inhibition": -5.5},
      {"smiles": "CCC(SC(CC)(CC)C(=O)O)C(N)=O", "note": "(stereo not given)", "growth inhibition": -8.1},
      {"smiles": "CC(=O)OCC(O)CS(=O)c1ccc(C)cc1", "note": "(stereo not given)", "growth inhibition": 4.2},
      {"smiles": "CC1(C)CC[C@]2(C(=O)O)CC[C@]3(C)C(=CC[C@@H]4[C@@]5(C)CC[C@H](OC6OC(CO)C(O)C(O)C6O)C(C)(C)[C@@H]5CC[C@]43C)[C@@H]2C1", "note": "(stereo not given in full)", "growth inhibition": 54.4},
      {"smiles": "O=C(NC1c2ccccc2Oc2ccccc21)OCCI", "growth inhibition": 19.8},
      {"smiles": "COc1ccc(N=N/C(=N/NC(=O)c2cc(Cl)ccc2C(=O)c2ccccc2)c2ccc(N(CCC#N)CCC#N)cc2C)cc1", "growth inhibition": 12.8},
      {"smiles": "N#CCN1CCc2ccccc2C1", "growth inhibition": -6},
      {"smiles": "Cc1nc2c3c(ccc2[nH]c1=O)C(=O)c1ccccc1C3=O", "growth inhibition": 38.2},
      {"smiles": "Cc1ccc(N2C(=O)C3CSCN3C2=O)cc1", "note": "(stereo not given)", "growth inhibition": 6.25},
      {"smiles": "Cc1ccc(-c2ccc(C)cc2C(=O)O)c(C(=O)O)c1", "growth inhibition": -15.3},
      {"smiles": "CC(CC(O)C(=O)O)CC(C)(C)C", "note": "(stereo not given)", "growth inhibition": 2.6},
      {"smiles": "N#Cc1sc2c(c1OC(=O)c1cccs1)c(=O)n(-c1ccccc1)c(=S)n2-c1ccccc1", "growth inhibition": 15.2},
      {"smiles": "O=C(O)c1nc2ccccc2nc1C(=O)O", "growth inhibition": -3.85},
      {"smiles": "CC1(C)C2CCC3(C2)CS(=O)(=O)N2OC231", "note": "(stereo not given)", "growth inhibition": -9.7},
      {"smiles": "O=C(Cc1ccccc1)SC(=O)Cc1ccccc1", "growth inhibition": 10},
      {"smiles": "COC(=O)c1cc(NC(=O)Nc2cccc(C(C)=O)c2)cc(C(=O)OC)c1", "growth inhibition": 36.4},
      {"smiles": "COC(=O)C(Cc1ccc(O)cc1)NC(=O)C(CC(=O)OCc1ccccc1)NC(=O)OCc1ccccc1", "note": "(stereo not given) (Cbz-Asp(OBn)-Tyr-OMe; configuration not given here)", "growth inhibition": 0.55},
      {"smiles": "CC(=O)c1cccc(N=NN(C)C)c1", "growth inhibition": 46.8},
      {"smiles": "COC(=O)C1Cc2c([nH]c3ccccc23)C=N1", "note": "(stereo not given)", "growth inhibition": 62.6},
      {"smiles": "CC(C)c1cccc(C(C)C)c1NC(=O)N1CCCCC1", "growth inhibition": 10.2},
      {"smiles": "O=C(O)CC(O)(CC(=O)O)C(=O)O", "growth inhibition": 9.25},
      {"smiles": "Nc1c(F)cc(I)cc1F", "growth inhibition": 1.35},
      {"smiles": "CC(=O)OCCOCNC(=S)N/N=C(\\C)c1ccco1", "growth inhibition": -11.9},
      {"smiles": "c1ccc2c(c1)Cc1cc3ccccc3cc1C2", "growth inhibition": -27.8},
      {"smiles": "CN(C)c1cccc2c(S(=O)(=O)NCCCNCCN)cccc12", "growth inhibition": -6.6},
      {"smiles": "O=C(O)c1ccc(NCC(O)COc2ccc([N+](=O)[O-])cc2)cc1", "note": "(stereo not given)", "growth inhibition": 0.25},
      {"smiles": "CCCCCCCCN1C(=O)CCC1=O", "growth inhibition": -0.5}
    ]}
  ]
}
